# Experimental data: PubChem BioAssay (Tox21)
# Where “and” joins values, the source holds several entries; their conditions need not be identical. Identical values can stand only once. Results filed as inconclusive are left out. Some structures have more than one record in an assay (separate samples or runs), and their calls can disagree. Calls of active or inactive are those of the source. The call rests on the fitted dose curve; in most records, active means well fitted activation curve with a large enough effect in the repeat runs; inconclusive means weak or mixed curves; inactive means flat fitted curve, though single readings scatter.
# Test: A CellTox Green Cytotoxicity Assay to monitor cytotoxicity in HEK293 cells - 32 hour (AID 1224881); further: nearly all actives have a fitted effect of over 40% in size
# Conditions: CellTox Green fluorescence; series mostly up to 76.8 µM; cytotoxicity increase: at the top concentration
# How it was run: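 Cytotoxicity was tracked continuously in HEK293 cells by a DNA-binding dye excluded from viable cells. Compounds were transferred in DMSO 5 h after seeding; fluorescence was recorded at intervals up to 40 h.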
# On the % scale 0 is the no-effect control and ±100 the full control effect; potency means the concentration at half of the fitted maximal effect.
SMILES,cytotoxicity increase,Potency
CSSC,-13% (inactive),–
CSC1=N[C@@](C)(c2ccccc2)C(=O)N1Nc1ccccc1,1.65% (inactive),–
N#CCCl,-1.15% (inactive),–
CCCC[N+]1(C)CCCC1 (tested in a mixture with another compound),-26.9% (inactive),–
Cc1ccc([N+](=O)[O-])[c]2c1[O][Hg]2,–,0.674 µM (active)
COC(=O)/C=C(\C)OP(=O)(OC)OC,-0.601% (inactive),–
COP(=S)(OC)Oc1ccc([N+](=O)[O-])c(C)c1,13.2% (inactive),–
CCC[CH2][Sn]([CH2]CCC)([O]C(C)=O)[O]C(C)=O,–,0.392 µM (active)
CC#C[C@]1(O)CC[C@H]2[C@@H]3C[C@H](C)C4=CC(=O)CC[C@]4(C)[C@H]3CC[C@@]21C,6.85% [at 35.3 µM] (inactive),–
CC1CCCC1,-7.94% (inactive),–
CCCCn1cc[n+](C)c1.[Cl][Fe-]([Cl])([Cl])[Cl],0.343% (inactive),–
Nc1nc(N)c(N)c(N)n1,–,49.2 µM (active)
CCC(C)Nc1c([N+](=O)[O-])cc(C(C)(C)C)cc1[N+](=O)[O-] (stereo unspecified),12.2% (inactive),–
O=C(NC(=O)c1c(F)cccc1F)Nc1ccc(Oc2ccc(C(F)(F)F)cc2Cl)cc1F,0.195% (inactive),–
CCCCC(CC)COC(=O)OOC(C)(C)C (stereo unspecified),12.6% (inactive),–
CC1CN1 (stereo unspecified),6.15% (inactive),–
O=S(=O)(NS(=O)(=O)C(F)(F)F)C(F)(F)F,16.6% (inactive),–
O.O.O.O.O.O.O.O=S(=O)([O-])[O-].[Co+2],-19.1% (inactive),–

# Test: A CellTox Green Cytotoxicity Assay to monitor cytotoxicity in HepG2 cells - 0 hour (AID 1224882); further: nearly all actives have a fitted effect of over 35% in size
# Conditions: CellTox Green fluorescence; series mostly up to 76.8 µM; cytotoxicity: at the top concentration
# How it was run: (§1)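 Real-time, homogeneous cytotoxicity readout: dead-cell DNA staining by CellTox Green in HepG2 monolayers, fluorescence measured at timed intervals up to 40 h of continuous compound exposure.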
SMILES,cytotoxicity,Potency
Nc1cc(Cl)ccc1Cl,-0.505% (inactive),–
O=c1[nH]c(Cl)c(Cl)cc1Cl,2.26% (inactive),–
CCCCCCCCCCCCCCn1cc[n+](C)c1,–,inactive
CSC(=O)c1c(C(F)F)nc(C(F)(F)F)c(C(=O)SC)c1CC(C)C,7.52% (inactive),–
Cc1ccc(C)c2ccccc12,-0.302% (inactive),–
CC(Cc1ccccc1)N(C)Cc1ccco1 (stereo unspecified),-9.39% [at 35.3 µM] (inactive),–
O=C(CCCCl)c1ccc(F)cc1,5.77% [at 35.3 µM] (inactive),–
O=C(NC(=O)c1ccccc1Cl)Nc1ccc(OC(F)(F)F)cc1,1.37% (inactive),–
Oc1cccc(Cl)c1Cl,-2.04% (inactive),–
CCCCC/C=C\C/C=C\C/C=C\C/C=C\CCCC(=O)NCC(=O)O,5.85% [at 35.3 µM] (inactive),–
O=C(N[C@H]1N=C(c2ccccc2F)c2cccc3c2N(CC3)C1=O)c1cc2ccccc2[nH]1,8.14% [at 35.3 µM] (inactive),–
CNC(C)(C)Cc1ccccc1,7.25% [at 35.3 µM] (inactive),–
O=[N+]([O-])[O-].[Tl+],0.0511% (inactive),–
ClC(Cl)C(Cl)(Cl)Cl,3.51% (inactive),–
C[C@@H]1CC2=CC(=O)CC[C@@H]2[C@H]2CC[C@@]3(C)[C@@H](CC[C@]3(C)O)[C@@H]21,-2.21% [at 35.3 µM] (inactive),–
Brc1ccc(Oc2ccc(Br)cc2Br)c(Br)c1,0.0792% (inactive),–
CC(=O)[O-].CC(=O)[O-].CC(=O)[O-].[Sb+3],-11% [at 2.72 µM] (inactive),–
COP(=S)(OC)Oc1nc(Cl)c(Cl)cc1Cl,1.44% (inactive),–
CC(C)Br,-0.0393% (inactive),–
[O-][Cl+3]([O-])([O-])O,-4.69% (inactive),–

SMILES,cytotoxicity,Potency
CC(C)[C@@H](Nc1ccc(C(F)(F)F)cc1Cl)C(=O)OC(C#N)c1cccc(Oc2ccccc2)c1 (stereo partly specified),6.22% (inactive),–
CSSC,-5.12% (inactive),–
CSC1=N[C@@](C)(c2ccccc2)C(=O)N1Nc1ccccc1,-0.546% (inactive),–
N#CCCl,-1.24% (inactive),–
CCCC[N+]1(C)CCCC1 (tested in a mixture with another compound),-1.86% (inactive),–
Cc1ccc([N+](=O)[O-])[c]2c1[O][Hg]2,-2.71% [at 35.3 µM] (inactive),–
COC(=O)/C=C(\C)OP(=O)(OC)OC,-5% (inactive),–
COP(=S)(OC)Oc1ccc([N+](=O)[O-])c(C)c1,-1.85% (inactive),–
CCC[CH2][Sn]([CH2]CCC)([O]C(C)=O)[O]C(C)=O,-8.38% (inactive),–
CC#C[C@]1(O)CC[C@H]2[C@@H]3C[C@H](C)C4=CC(=O)CC[C@]4(C)[C@H]3CC[C@@]21C,2.2% [at 35.3 µM] (inactive),–
CC1CCCC1,-9.44% (inactive),–
CCCCn1cc[n+](C)c1.[Cl][Fe-]([Cl])([Cl])[Cl],0.897% (inactive),–
Nc1nc(N)c(N)c(N)n1,–,49.2 µM (active)
CCC(C)Nc1c([N+](=O)[O-])cc(C(C)(C)C)cc1[N+](=O)[O-] (stereo unspecified),1.13% (inactive),–
O=C(NC(=O)c1c(F)cccc1F)Nc1ccc(Oc2ccc(C(F)(F)F)cc2Cl)cc1F,2.91% (inactive),–
CCCCC(CC)COC(=O)OOC(C)(C)C (stereo unspecified),-0.528% (inactive),–
CC1CN1 (stereo unspecified),4.96% (inactive),–
O=S(=O)(NS(=O)(=O)C(F)(F)F)C(F)(F)F,-0.587% (inactive),–
O.O.O.O.O.O.O.O=S(=O)([O-])[O-].[Co+2],12.9% (inactive),–

# Test: A CellTox Green Cytotoxicity Assay to monitor cytotoxicity in HepG2 cells - 32 hour (AID 1224883); further: nearly all actives have a fitted effect of over 50% in size
# Conditions: CellTox Green fluorescence; series mostly up to 76.8 µM; cytotoxicity increase: at the top concentration
# How it was run: as §1
SMILES,cytotoxicity increase,Potency
Nc1cc(Cl)ccc1Cl,-0.524% (inactive),–
O=c1[nH]c(Cl)c(Cl)cc1Cl,2.27% (inactive),–
CCCCCCCCCCCCCCn1cc[n+](C)c1,–,21.9 µM (active) and 24.3 µM (active) and inactive
CSC(=O)c1c(C(F)F)nc(C(F)(F)F)c(C(=O)SC)c1CC(C)C,4.13% (inactive),–
Cc1ccc(C)c2ccccc12,2.78% (inactive),–
CC(Cc1ccccc1)N(C)Cc1ccco1 (stereo unspecified),5.78% [at 35.3 µM] (inactive),–
O=C(CCCCl)c1ccc(F)cc1,6.24% [at 35.3 µM] (inactive),–
O=C(NC(=O)c1ccccc1Cl)Nc1ccc(OC(F)(F)F)cc1,-0.0847% (inactive),–
Oc1cccc(Cl)c1Cl,-3.75% (inactive),–
CCCCC/C=C\C/C=C\C/C=C\C/C=C\CCCC(=O)NCC(=O)O,19% [at 35.3 µM] (inactive),–
O=C(N[C@H]1N=C(c2ccccc2F)c2cccc3c2N(CC3)C1=O)c1cc2ccccc2[nH]1,24.2% [at 35.3 µM] (inactive),–
CNC(C)(C)Cc1ccccc1,-0.361% [at 35.3 µM] (inactive),–
O=[N+]([O-])[O-].[Tl+],-0.294% (inactive),–
ClC(Cl)C(Cl)(Cl)Cl,3.51% (inactive),–
C[C@@H]1CC2=CC(=O)CC[C@@H]2[C@H]2CC[C@@]3(C)[C@@H](CC[C@]3(C)O)[C@@H]21,-9.57% [at 35.3 µM] (inactive),–
Brc1ccc(Oc2ccc(Br)cc2Br)c(Br)c1,-4.61% (inactive),–
CC(=O)[O-].CC(=O)[O-].CC(=O)[O-].[Sb+3],-22.1% [at 2.72 µM] (inactive),–
COP(=S)(OC)Oc1nc(Cl)c(Cl)cc1Cl,6.07% (inactive),–
CC(C)Br,-1.56% (inactive),–
[O-][Cl+3]([O-])([O-])O,-15.7% (inactive),–

SMILES,cytotoxicity increase,Potency
CC(C)[C@@H](Nc1ccc(C(F)(F)F)cc1Cl)C(=O)OC(C#N)c1cccc(Oc2ccccc2)c1 (stereo partly specified),-6.92% (inactive),–
CSSC,-0.655% (inactive),–
CSC1=N[C@@](C)(c2ccccc2)C(=O)N1Nc1ccccc1,-0.773% (inactive),–
N#CCCl,4.96% (inactive),–
CCCC[N+]1(C)CCCC1 (tested in a mixture with another compound),2.34% (inactive),–
Cc1ccc([N+](=O)[O-])[c]2c1[O][Hg]2,–,2.13 µM (active)
COC(=O)/C=C(\C)OP(=O)(OC)OC,14.2% (inactive),–
COP(=S)(OC)Oc1ccc([N+](=O)[O-])c(C)c1,-11.7% (inactive),–
CCC[CH2][Sn]([CH2]CCC)([O]C(C)=O)[O]C(C)=O,–,0.221 µM (active)
CC#C[C@]1(O)CC[C@H]2[C@@H]3C[C@H](C)C4=CC(=O)CC[C@]4(C)[C@H]3CC[C@@]21C,25.3% [at 35.3 µM] (inactive),–
CC1CCCC1,-11.8% (inactive),–
CCCCn1cc[n+](C)c1.[Cl][Fe-]([Cl])([Cl])[Cl],-5.68% (inactive),–
Nc1nc(N)c(N)c(N)n1,–,55.2 µM (active)
CCC(C)Nc1c([N+](=O)[O-])cc(C(C)(C)C)cc1[N+](=O)[O-] (stereo unspecified),1.13% (inactive),–
O=C(NC(=O)c1c(F)cccc1F)Nc1ccc(Oc2ccc(C(F)(F)F)cc2Cl)cc1F,-10.2% (inactive),–
CCCCC(CC)COC(=O)OOC(C)(C)C (stereo unspecified),-12.7% (inactive),–
CC1CN1 (stereo unspecified),2.42% (inactive),–
O=S(=O)(NS(=O)(=O)C(F)(F)F)C(F)(F)F,–,48.9 µM (active)
O.O.O.O.O.O.O.O=S(=O)([O-])[O-].[Co+2],0.723% (inactive),–
